From PubChem BioAssay (EPA / NIEHS)
Values joined by “and” are separate entries in the source; they are usually repeats but may differ in a detail not shown here. Equal values may be shown once. Results filed as inconclusive are left out. Some structures have more than one record in an assay (separate samples or runs), and their calls can disagree. Active and inactive are the calls of the source. Rule for the calls, unless noted: active = hit-call score of the fitted dose curve at least 0.9, where 1 is the maximum; inactive = score below 0.9.

Experiments:
[1] = ATG_TAL_CIS: Attagene CIS-FACTORIAL HepG2 Assay for human TAL Basal Promoter (AID 2282966); conditions: HepG2 Attagene cis-factorial TAL promoter reporter; actives raise or lower the signal;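 note: background control endpoint measuring basal TAL promoter reporter mRNA not a specific factor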
In short: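 Basal-promoter background-control endpoint from a multiplexed HepG2 reporter panel. Cells were exposed 24 h, then reporter mRNA was read by RT-PCR/CE fluorescence and fitted in both directions relative to DMSO.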

[2] = ATG_TGFb_CIS: Attagene CIS-FACTORIAL HepG2 Assay for human Transforming Growth Factor (TGF) (AID 2282967); conditions: HepG2 Attagene CIS TGFb reporter, mRNA transcription; actives raise or lower the signal
In short: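 Transient MRTU transfection of HepG2 (FuGene 6). Dose 24 h. TriZol RNA, oligo(dT) RT, PCR, 6-FAM primer extension, HpaI cut, CE. Bidirectional fit, DMSO = baseline.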

[3] = ATG_VDRE_CIS: Attagene CIS-FACTORIAL HepG2 Assay for human Vitamin D Receptor Element (VDRE) (AID 2282968); conditions: HepG2 VDRE cis-reporter transcription, actives raise or lower the signal
In short: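 Readout is VDRE-driven reporter mRNA reflecting endogenous factor activity in human HepG2 cells, sampled 24 h post-dose. Quantification used labelled RT-PCR products separated by capillary electrophoresis; bidirectional analysis relative to DMSO.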

[4] = target: Nuclear receptor subfamily 1 group I member 3 (Homo sapiens) (UniProt Q14994); experiment: ATG_CAR_TRANS: Attagene TRANS-FACTORIAL HepG2 Assay for human Constitutive Androstane Receptor (CAR) (AID 2282969; active = hit-call score of the fitted dose curve at least 0.9, where 1 is the maximum;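 note: activators raise reporter mRNA above DMSO so AC50 marks induction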); conditions: HepG2 Attagene TRANS-FACTORIAL CAR reporter
Chain of Nuclear receptor subfamily 1 group I member 3 (Homo sapiens) (Q14994 whole entry, looked up, the tested form may be a part): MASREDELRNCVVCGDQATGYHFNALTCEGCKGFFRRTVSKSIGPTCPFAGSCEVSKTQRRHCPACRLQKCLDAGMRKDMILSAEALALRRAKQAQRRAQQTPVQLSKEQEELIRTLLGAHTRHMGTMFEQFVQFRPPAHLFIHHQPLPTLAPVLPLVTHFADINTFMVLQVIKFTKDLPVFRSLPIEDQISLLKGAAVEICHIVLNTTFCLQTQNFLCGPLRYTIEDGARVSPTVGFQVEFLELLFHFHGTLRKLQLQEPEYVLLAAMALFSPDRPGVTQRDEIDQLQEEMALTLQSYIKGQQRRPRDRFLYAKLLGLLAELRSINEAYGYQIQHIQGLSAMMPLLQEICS
In short: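 Signal is reporter mRNA induction relative to DMSO, measured 24 h after dosing by RT-PCR with fluorescent primer extension and capillary electrophoresis. Human HepG2 liver cells carried transiently transfected chimeric NR-Gal4/GAL4-UAS reporter constructs.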

[5] = target: Estrogen receptor (Homo sapiens) (UniProt P03372); experiment: ATG_ERa_TRANS: Attagene TRANS-FACTORIAL HepG2 Assay for human Estrogen Receptor alpha (ERa) (AID 2282970; active = hit-call score of the fitted dose curve at least 0.9, where 1 is the maximum); conditions: HepG2 Attagene TRANS ERa GAL4 reporter, mRNA
Chain of Estrogen receptor (Homo sapiens) (P03372 whole entry, looked up, the tested form may be a part): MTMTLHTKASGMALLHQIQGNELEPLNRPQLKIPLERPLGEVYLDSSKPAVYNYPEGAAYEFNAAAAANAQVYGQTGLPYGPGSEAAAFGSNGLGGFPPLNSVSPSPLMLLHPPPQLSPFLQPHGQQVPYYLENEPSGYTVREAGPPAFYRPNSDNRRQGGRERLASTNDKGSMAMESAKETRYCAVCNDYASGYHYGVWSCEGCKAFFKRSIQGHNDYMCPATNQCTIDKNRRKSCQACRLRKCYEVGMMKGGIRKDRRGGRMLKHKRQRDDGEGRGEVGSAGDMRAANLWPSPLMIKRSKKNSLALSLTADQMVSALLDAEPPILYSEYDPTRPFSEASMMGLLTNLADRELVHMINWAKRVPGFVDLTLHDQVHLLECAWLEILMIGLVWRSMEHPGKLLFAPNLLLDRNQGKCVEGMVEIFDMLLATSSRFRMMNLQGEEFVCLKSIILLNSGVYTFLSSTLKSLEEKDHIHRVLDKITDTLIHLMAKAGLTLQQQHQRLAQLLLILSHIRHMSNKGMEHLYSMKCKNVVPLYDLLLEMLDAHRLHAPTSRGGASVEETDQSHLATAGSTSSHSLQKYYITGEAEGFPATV
In short: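 Gal4-fusion ERa transactivation, measured as reporter transcript level in transiently transfected HepG2 cells. Exposure 24 h; RT-PCR plus capillary electrophoresis with fluorescence detection.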

[6] = target: X-box-binding protein 1 (Homo sapiens) (UniProt P17861); experiment: ATG_Xbp1_CIS: Attagene CIS-FACTORIAL HepG2 Assay for human X-box Binding Protein 1 (XBP1) (AID 2282972); conditions: HepG2 XBP1 cis-element reporter, Attagene multiplex; actives raise or lower the signal
Chain of X-box-binding protein 1 (Homo sapiens) (P17861 whole entry, looked up): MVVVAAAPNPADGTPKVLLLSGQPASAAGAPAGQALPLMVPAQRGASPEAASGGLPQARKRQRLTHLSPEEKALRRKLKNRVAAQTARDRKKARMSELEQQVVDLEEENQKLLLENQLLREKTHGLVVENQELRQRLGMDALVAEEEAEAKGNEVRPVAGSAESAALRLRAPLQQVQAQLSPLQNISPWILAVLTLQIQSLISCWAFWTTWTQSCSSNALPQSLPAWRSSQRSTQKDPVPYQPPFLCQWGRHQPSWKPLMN
In short: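 Human hepatoma HepG2, cis-element reporter system, 24 h treatment; mRNA quantified by RT-PCR/CE fluorescence; fit relative to DMSO.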

[7] = ATG_M_19_TRANS: Attagene TRANS-FACTORIAL HepG2 Assay for M19 Transcription Factor (Internal Marker) (AID 2282974; active = hit-call score of the fitted dose curve at least 0.9, where 1 is the maximum); conditions: HepG2 Attagene TRANS-FACTORIAL M19 internal marker reporter
In short: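 Using RT-PCR and capillary electrophoresis, reporter mRNA from transiently transfected human HepG2 cells was quantified following 24 h exposure; activity was fitted in the positive direction against DMSO.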

[8] = ATG_GAL4_TRANS: Attagene TRANS-FACTORIAL HepG2 Assay for GAL4 (Internal Marker) (AID 2282976; active = hit-call score of the fitted dose curve at least 0.9, where 1 is the maximum); conditions: HepG2 Attagene TRANS GAL4 internal marker reporter
In short: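 Background-control readout: GAL4-UAS reporter transcript in transiently transfected HepG2 cells after 24 h compound exposure. Measured by RT-PCR, 6-FAM primer extension, HpaI digest and capillary electrophoresis; gain-of-signal fit versus DMSO.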

[9] = target: Estrogen-related receptor gamma (Homo sapiens) (UniProt P62508); experiment: ATG_ERRg_TRANS: Attagene TRANS-FACTORIAL HepG2 Assay for human Estrogen-Related Receptor gamma (ERRg) (AID 2282977; active = hit-call score of the fitted dose curve at least 0.9, where 1 is the maximum;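 note: hits increase reporter signal over DMSO so potencies reflect activators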); conditions: HepG2 Attagene TRANS reporter, ERRg transactivation
Chain of Estrogen-related receptor gamma (Homo sapiens) (P62508 whole entry, looked up, the tested form may be a part): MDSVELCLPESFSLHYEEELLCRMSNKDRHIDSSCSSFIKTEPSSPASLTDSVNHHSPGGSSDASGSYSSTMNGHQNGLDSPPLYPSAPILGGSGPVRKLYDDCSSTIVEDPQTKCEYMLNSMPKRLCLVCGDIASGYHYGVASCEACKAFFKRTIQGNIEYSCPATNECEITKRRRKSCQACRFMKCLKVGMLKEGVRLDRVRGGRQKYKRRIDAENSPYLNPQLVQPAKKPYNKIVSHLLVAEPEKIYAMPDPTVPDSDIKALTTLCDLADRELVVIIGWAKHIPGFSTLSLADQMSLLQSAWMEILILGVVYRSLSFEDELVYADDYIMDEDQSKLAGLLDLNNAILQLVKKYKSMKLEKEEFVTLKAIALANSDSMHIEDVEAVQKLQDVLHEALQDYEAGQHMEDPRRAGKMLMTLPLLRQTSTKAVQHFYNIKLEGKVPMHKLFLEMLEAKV
In short: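 Induction of reporter transcripts through a chimeric NR-Gal4 protein is quantified in transfected human HepG2 liver cells after 24 h chemical exposure, using RT-PCR with capillary electrophoresis detection and DMSO as baseline.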

[10] = ATG_TCF_b_cat_CIS: Attagene CIS-FACTORIAL HepG2 Assay for human T-Cell-Factor with beta-catenin (TCF/b-cat) (AID 2282965); conditions: HepG2 TCF/beta-catenin cis-reporter transcription, actives raise or lower the signal
In short: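 Endogenous transcription factor activity is captured through cis-promoter reporter constructs transiently introduced into human HepG2 liver cells. Induced reporter mRNA is measured after 24 h and fitted bidirectionally relative to DMSO.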

Measured: AC50

Cc1cccc(O)c1C
active: [5] 38.5 µM and 46 µM
not listed: [10]
inactive: all other assays above

O=c1[nH]cnc2c1ncn2[C@H]1CC[C@@H](CO)O1
not listed: [3] | [5] | [8]
inactive: all other assays above

O=C(O)c1ccc2c(c1)nc(C(=O)NC1CCN(C3CC3)CC1)n2Cc1cc(-c2ccc(Cl)s2)on1
inactive: [10] | [1] | [2] | [5] | [6] | [8]

O=C(O)c1cccc(C(=O)O)c1
inactive: [10] | [1] | [2] | [6] | [7] | [8]

CCN(CC)C(=S)SSC(=S)N(CC)CC
inactive: [1] | [2] | [4] | [5] | [7]
active: [3] 117 µM | [6] 139 µM

NC(=O)N1c2ccccc2C=Cc2ccccc21
inactive: [10] | [1] | [2] | [5] | [6] | [8]

OCc1c[nH]c2ccccc12
active: [3] 5.32 µM [middle of 5 runs] | [5] 5.36 µM [middle of 5 runs]
not listed: [10]
inactive: all other assays above

FC(F)=C(F)C(F)(F)C(F)(F)C(F)(F)C(F)(F)C(F)(F)C(F)(F)F
active: [5] 12.9 µM
inactive: [1] | [2] | [3] | [4] | [5] | [6] | [7] | [8] | [9]

CCCc1ccccc1
inactive: [10] | [1] | [2] | [3] | [6] | [8]

CCCCOC(=O)c1ccccc1
inactive: [10] | [1] | [2] | [3] | [6]

C=CN1CCCC1=O
inactive: [10] | [1] | [2] | [4] | [5] | [6]

CC(C)C(=O)Nc1ccc([N+](=O)[O-])c(C(F)(F)F)c1
active: [6] 27 µM
not listed: [3] | [4] | [8]
inactive: all other assays above

OCCC(F)(F)C(F)(F)C(F)(F)C(F)(F)F
not listed: [10]
inactive: all other assays above

CC(C)CCCCCCOC(=O)C1CCCCC1C(=O)OCCCCCCC(C)C (centres undefined)
inactive: [10] | [1] | [2] | [3] | [6] | [7]

OC[C@H]1O[C@@](CO)(O[C@H]2O[C@H](CO)[C@@H](O)[C@H](O)[C@H]2O)[C@@H](O)[C@@H]1O
inactive: [10] | [1] | [2] | [6] | [9]

NC(N)=O
inactive: [10] | [1] | [2] | [6] | [7] | [8]

COc1cc2c(c(OC)c1OC)-c1ccc(OC)c(=O)cc1[C@@H](NC(C)=O)CC2
active: [10] 348 nM
inactive: [1] | [2] | [3] | [6]

OCC(CO)(CO)CO
not listed: [8] | [9] | [10]
inactive: all other assays above

O=C1CN(N=Cc2ccc([N+](=O)[O-])o2)C(=O)N1
inactive: [1] | [2] | [3] | [6] | [7]
active: [5] 32.1 µM

OC(Cn1cncn1)(Cn1cncn1)c1ccc(F)cc1F
not listed: [4] | [8] | [10]
inactive: all other assays above

CCCCCCCCN(C)C
active: [3] 0.00907 µM
inactive: [1] | [2] | [5] | [6] | [7]

NNC(=O)c1ccncc1
not listed: [4] | [10]
inactive: all other assays above
